# Bioassay records (PubChem)
# ASK1 inh – ASK1 kinase inhibitors, primary screen, biochemical, AlphaScreen | inhibition, % at 7.44 µM | Mitogen-activated protein kinase kinase kinase 5 (Homo sapiens), Q99683 | AlphaScreen MKK6 phosphorylation by ASK1, luminescence | 0.99% of 22,000 active | AID 1159602, 2016; in the data active = inhibition above about 35%
# ULK1 inh – ULK1 kinase inhibitors, primary screen, biochemical, AlphaScreen | Serine/threonine-protein kinase ULK1 (Homo sapiens), O75385 | AlphaScreen Atg13 phosphorylation by ULK1, luminescence | inhibition, % at 5.96 µM | 1.9% of 30,000 active | AID 1259251, 2017; in the data active = inhibition above about 43%
# Numbers stand for hits; 0 = inactive; - = not tested or not shown; ! = not confirmed by another sample. Shown are actives, neighbours in structure and some others; about 2.4% of the full set was active somewhere.
SMILES,ASK1 inh,ULK1 inh
CCCNc1nc(Nc2nc3ccccc3n2C)nc2c1ncn2CCN1CCCC1=O,0,0
Cc1noc(C)c1-c1nc2ncnc(NCCN(C(C)C)C(C)C)c2[nH]1,0,0
CC(C)n1cnc2c(Nc3ccc(N4CCOCC4)cc3)nc(Nc3ccccn3)nc21,0,68.8
Cc1[nH]ncc1-c1ccc(NC(=O)Nc2cccc(C(=O)NC(C)C)c2)cc1,0,0
CCOC(=O)N1CCN(C(c2ccccn2)c2c(O)cc(C)n(CC)c2=O)CC1 (centres undefined),-,0
Cc1ccc(-c2ncn(-c3ccc(Nc4nccc(-c5ccc(N)nc5)n4)cc3)n2)cn1,0,0
CCNc1nc(Nc2ccc3c(c2)OCO3)c2cc(OC)c(OC)cc2n1,0,0
O=C(NCc1ccccc1)c1cccc(-c2ccc(N3CCOCC3)nc2)c1,0,0
CNC(=O)c1ccccc1Nc1cc(Nc2ccc(N3CCSCC3)cc2OC)ncc1C#N,0,86
CCN(CC)C(=O)C1CCCN(c2cccc(C(=O)Nc3ccccc3)n2)C1 (centres undefined),0,0
c1nc2nc(N3CCN(Cc4ccc5c(c4)OCO5)CC3)nc(Nc3ccc(N4CCOCC4)cc3)c2[nH]1,0,0
CNC(=O)c1ccccc1Nc1cc(NC(=O)Cc2ccsc2)ncc1C(F)(F)F,0,52.2
Cc1ccc(-c2ncn(-c3ccc(Nc4nccc(-c5ccc(Cl)nc5)n4)cc3)n2)cn1,0,0
CC(C)n1cnc2c(Nc3ccccc3)nc(NCc3cccnc3)nc21,0,54.1
CNC(=O)c1ccccc1Nc1cc(NC(=O)Cc2ccc(OC)cc2)ncc1C#N,0,0
NC(=O)c1ccccc1Nc1ccnc(Nc2ccc(N3CCOCC3)cc2F)c1,0,0
COc1cc(Nc2nc(NCCCN3CCCC3=O)c3[nH]cnc3n2)cc(OC)c1OC,0,74
CCCCCCCCCCCCCCCC[N+](C)(C)Cc1ccccc1,-,48
CN(C)c1cccc(Nc2nc(C(=O)NCCN3CCOCC3)cs2)c1,0,0
NC(=O)c1ccccc1Nc1cc(Oc2ccc(N3CCNCC3)cc2)ncc1C(F)(F)F,0,60
CCCNC(=O)c1cncc(-c2ccc(N3CCOCC3)nc2)c1,0,0
COc1ccc(CC(=O)Nc2cc(Nc3ccccc3NC(C)=O)c(C(F)(F)F)cn2)cc1,0,0
CCCNc1nc(-c2ccc(C(=O)N3CCN(C)CC3)cc2)nc2nc[nH]c12,0,0
Oc1ccc(CCNc2nc(-c3ccc(N4CCOCC4)nc3)nc3c2ncn3Cc2ccc(C(F)(F)F)cc2)cc1,0,0
Cc1cnc(Nc2ccncn2)nc1NCc1ccccc1,0,0
SMILES,ASK1 inh,ULK1 inh
CNC(=O)c1ccccc1Nc1cc(NC(=O)Cc2ccccc2)ncc1C(F)(F)F,0,58
CCCCCCCCCCCCCCCC[N+](C)(C)CC,-,0
O=C(c1cccc(Nc2ccc3[nH]ncc3c2)n1)N1CCOCC1,0,48
c1ccc(CNc2ncnc3nc(N4CCN(Cc5ccc6c(c5)OCO6)CC4)[nH]c23)cc1,0,0
c1cnc2ccc(Nc3nc4ncnc(Nc5ccc6c(c5)OCO6)c4[nH]3)cc2c1,0,0
FC(F)(F)c1ccc(Nc2nc(NCc3cccc(C(F)(F)F)c3)c3[nH]cnc3n2)cc1,0,0
CNC(=O)c1ccccc1Nc1cc(Nc2ncccn2)ncc1C(F)(F)F,0,0
O=C(NCCCN1CCCC1=O)c1ccc2nc(NC3CCC(O)CC3)sc2c1 (centres undefined),0,0
Nc1ncnc2nc(N3CCN(c4ccccn4)CC3)[nH]c12,0,0
CCCNC(=O)c1ccnc(NCCCN2CCCC2=O)c1,0,60
CNC(=O)c1ccccc1Nc1cc(NC(=O)Cc2ccc(F)cc2)ncc1C(F)(F)F,0,57.1
CNC(=O)c1ccccc1Nc1cc(NC(=O)Cc2ccc(N)cc2)ncc1C(F)(F)F,0,68.2
Cc1ccc(OCC(=O)Nn2cnnc2)cc1,-,0
Cn1ccc(-c2ccccc2Nc2ccnc(Nc3ccc(N4CCOCC4)cc3)c2)n1,0,0
COc1cccc(CNC(=O)C(O)c2ccc(-c3ccncc3)cc2)c1 (centres undefined),0,0
CNC(=O)c1ccccc1Nc1cc(NC(=O)Cc2c(Cl)cccc2Cl)ncc1C(F)(F)F,0,0
O=C(Cc1csc(NC(=O)c2ccccc2)n1)Nc1ccc(F)c(F)c1,-,0
c1cncc(CNc2nc(Nc3ccc4c(c3)OCO4)c3ncn(-c4ccsc4)c3n2)c1,0,52.9
CNC(=O)c1ccccc1Nc1cc(NCc2ccccc2)ncc1C(F)(F)F,0,54.6
c1ccc(OCCNc2nc(Nc3ccc(N4CCOCC4)cc3)nc3nc[nH]c23)cc1,0,69
O=S(=O)(O)c1ccccc1O,-,0
FC(F)(F)c1cccc(CNc2ccnc(Nc3ccc(N4CCOCC4)cc3)n2)c1,35.9!,0
CNC(=O)c1ccccc1Nc1cc(NC(=O)C2CCc3ccccc32)ncc1C(F)(F)F (centres undefined),0,0
